Laboratory results taken from PubChem BioAssay (EPA / NIEHS).
Calls of active or inactive are those of the source. Rule for the calls: active = hit-call score of the fitted dose curve at least 0.9, where 1 is the maximum; inactive = score below 0.9.

Key:
[1] = read-out: Vascular endothelial growth factor receptor 2 (Homo sapiens) (UniProt P35968); experiment: BSK_4H_VEGFRII: BioMAP Diversity Plus: 4H Assay for Vascular endothelial growth factor receptor 2 (VEGFR2) Biomarker Activity (AID 2283031); details: primary human endothelial cells (HUVEC); actives raise or lower the signal;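 for AC50: cell-surface VEGFR2 protein level quantified by ELISA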
Summary of the method: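 Primary human umbilical vein endothelial cells in the BioMAP 4H system were dosed with test chemical, and 24 h later VEGFRII was measured by ELISA. Activity was fitted bidirectionally against DMSO as negative control and baseline.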

[2] = read-out: Vascular cell adhesion molecule 1 (VCAM1), VCAM1 (gene 7412); experiment: BSK_4H_VCAM1: BioMAP Diversity Plus: 4H Assay for Vascular cell adhesion molecule 1 (VCAM1) Biomarker Activity (AID 2283033); details: primary human endothelial cells (HUVEC); actives raise or lower the signal
Summary of the method: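 Primary human umbilical vein endothelial cells were exposed to chemicals for 24 h, after which VCAM-1 was quantified by ELISA. Responses were fitted bidirectionally against DMSO as negative control and activity baseline.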

[3] = read-out: Interferon-gamma inducible Protein 10 (IP10), CXCL10 (gene 3627); experiment: BSK_BE3C_IP10: BioMAP Diversity Plus: BE3C Assay for Interferon-gamma inducible Protein 10 (IP10) Biomarker Activity (AID 2283034); details: primary human bronchial epithelial cells; actives raise or lower the signal
Summary of the method: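 Human primary bronchial epithelial cells were exposed to chemicals for 24 hours, after which IP-10 levels were measured by ELISA. Data were fitted bidirectionally against DMSO, which served as the negative control and activity baseline.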

[4] = read-out: Monokine induced gamma interferon (MIG), CXCL9 (gene 4283); experiment: BSK_BE3C_MIG: BioMAP Diversity Plus: BE3C Assay for Monokine induced gamma interferon (MIG) Biomarker Activity (AID 2283035); details: primary human bronchial epithelial cells; actives raise or lower the signal
Summary of the method: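 Primary human bronchial epithelial cells treated for 24 h; MIG levels measured by ELISA, fitted bidirectionally versus DMSO. Parallel SRB total-protein staining assessed cytotoxicity.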

[5] = read-out: Transforming growth factor beta 1 (TGFb1), TGFB1 (gene 7040); experiment: BSK_BE3C_TGFb1: BioMAP Diversity Plus: BE3C Assay for Transforming growth factor beta 1 (TGFb1) Biomarker Activity (AID 2283036); details: primary human bronchial epithelial cells; actives raise or lower the signal
Summary of the method: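 Human primary bronchial epithelial cells (BE3C system) were dosed with chemical and TGF-b1 levels measured by ELISA at 24 h. Activity was fitted bidirectionally relative to DMSO negative control as baseline.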

[6] = read-out: Plasminogen activator inhibitor-1 (PAI1), SERPINE1 (gene 5054); experiment: BSK_BE3C_PAI1: BioMAP Diversity Plus: BE3C Assay for Plasminogen activator inhibitor-1 (PAI1) Biomarker Activity (AID 2283037); details: primary human bronchial epithelial cells; actives raise or lower the signal
Summary of the method: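 Human primary bronchial epithelial cells were exposed to chemical for 24 h, then PAI-1 was quantified by ELISA. Activity was fitted bidirectionally relative to the DMSO negative control baseline.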

[7] = read-out: urokinase plasminogen activator (uPA), PLAU (gene 5328); experiment: BSK_BE3C_uPA: BioMAP Diversity Plus: BE3C Assay for urokinase plasminogen activator (uPA) Biomarker Activity (AID 2283038); details: primary human bronchial epithelial cells; actives raise or lower the signal
Summary of the method: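 Human primary bronchial epithelial cells were exposed to chemical for 24 h, then uPA levels were measured by ELISA. Responses were fitted bidirectionally against DMSO as negative control and baseline. Parallel SRB staining of total protein gauged overt cytotoxicity.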

[8] = read-out: Urokinase-type plasminogen activator receptor (uPAR), PLAUR (gene 5329); experiment: BSK_BE3C_uPAR: BioMAP Diversity Plus: BE3C Assay for Urokinase-type plasminogen activator receptor (uPAR) Biomarker Activity (AID 2283039); details: primary human bronchial epithelial cells; actives raise or lower the signal
Summary of the method: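 Primary human bronchial epithelial cells were dosed with chemical and harvested 24 h later; uPAR was quantified by ELISA. Activity was fitted bidirectionally against DMSO as negative control and baseline.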

[9] = read-out: Interleukin-6 (IL6), IL6 (gene 3569); experiment: BSK_CASM3C_IL6: BioMAP Diversity Plus: CASM3C Assay for Interleukin-6 (IL6) Biomarker Activity for (AID 2283040); details: primary human coronary artery smooth muscle cells; actives raise or lower the signal
[10] = read-out: Tissue plasminogen activator (tPA), PLAT (gene 5327); experiment: BSK_BE3C_tPA: BioMAP Diversity Plus: BE3C Assay for Tissue plasminogen activator (tPA) Biomarker Activity (AID 2283041); details: primary human bronchial epithelial cells; actives raise or lower the signal
Summary of the method: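 Human primary bronchial epithelial cells were dosed with chemical and tPA biomarker levels measured by ELISA 24 hours later. Activity was fitted bidirectionally against DMSO as negative control and baseline.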

[11] = read-out: Interleukin-8 (IL8), CXCL8 (gene 3576); experiment: BSK_CASM3C_IL8: BioMAP Diversity Plus: CASM3C Assay for Interleukin-8 (IL8) Biomarker Activity (AID 2283042); details: primary human coronary artery smooth muscle cells; actives raise or lower the signal;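 note: IL-8 protein level quantified by ELISA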
[12] = read-out: Human Leukocyte Antigen - DR isotype (HLADR), HLA-DRA (gene 3122); experiment: BSK_CASM3C_HLADR: BioMAP Diversity Plus: CASM3C Assay for Human Leukocyte Antigen - DR isotype (HLADR) Biomarker Activity (AID 2283043); details: primary human coronary artery smooth muscle cells; actives raise or lower the signal;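 note: cell-surface HLA-DR protein level quantified by ELISA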
[13] = read-out: Macrophage colony-stimulating factor (MCSF), CSF1 (gene 1435); experiment: BSK_CASM3C_MCSF: BioMAP Diversity Plus: CASM3C Assay for Macrophage colony-stimulating factor (MCSF) Biomarker Activity (AID 2283044); details: primary human coronary artery smooth muscle cells; actives raise or lower the signal;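 note: M-CSF protein amount quantified by ELISA after 24 h exposure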
[14] = read-out: Low-density lipoprotein receptor (LDLR), LDLR (gene 3949); experiment: BSK_CASM3C_LDLR: BioMAP Diversity Plus: CASM3C Assay for Low-density lipoprotein receptor (LDLR) Biomarker Activity (AID 2283045); details: primary human coronary artery smooth muscle cells; actives raise or lower the signal;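 note: LDLR protein level on the cell surface quantified by ELISA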
[15] = read-out: Monocyte Chemoattractant Protein-1 (MCP1), CCL2 (gene 6347); experiment: BSK_CASM3C_MCP1: BioMAP Diversity Plus: CASM3C Assay for Monocyte Chemoattractant Protein-1 (MCP1) Biomarker Activity (AID 2283046); details: primary human coronary artery smooth muscle cells; actives raise or lower the signal;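 note: MCP-1 level quantified by ELISA 24 h after dosing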
[16] = BSK_CASM3C_Proliferation: Cell Proliferation Assessment in the BioMAP Diversity Plus: CASM3C Assay (AID 2283047); details: primary human coronary artery smooth muscle cells;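 note: sulforhodamine B total protein stain as relative cell number at 560 nm; sub-confluent cells exposed 48 h before staining; fitted both ways against DMSO so gain or loss of cell number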
[17] = read-out: Monokine induced gamma interferon (MIG), CXCL9 (gene 4283); experiment: BSK_CASM3C_MIG: BioMAP Diversity Plus: CASM3C Assay for Monokine induced gamma interferon (MIG) Biomarker Activity (AID 2283048); details: primary human coronary artery smooth muscle cells; actives raise or lower the signal
[18] = read-out: serum amyloid A (SAA), SAA1 (gene 6288); experiment: BSK_CASM3C_SAA: BioMAP Diversity Plus: CASM3C Assay for serum amyloid A (SAA) Biomarker Activity (AID 2283049); details: primary human coronary artery smooth muscle cells; actives raise or lower the signal;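 note: SAA protein level quantified by ELISA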
[19] = BSK_CASM3C_SRB: Viability Assessment in the BioMAP Diversity Plus: CASM3C Assay (AID 2283050); details: primary human coronary artery smooth muscle cells;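 note: total protein by SRB staining as cytotoxicity measure in parallel cultures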

Measured: AC50

CC/C(=C(/CC)c1ccc(O)cc1)c1ccc(O)cc1
inactive: [1] | [9] | [12] | [13] | [17]
active: [2] 28.9 µM | [3] 17.1 µM | [4] 33 µM | [5] 6.47 µM | [6] 20 µM | [7] 33.6 µM | [8] 31.3 µM | [10] 14.3 µM | [11] 1.17 µM | [14] 8.57 µM | [15] 0.345 µM | [16] 20 µM | [18] 33.7 µM | [19] 29.9 µM

c1ccc(C[n+]2cccc3ccccc32)cc1
active: [3] 30.2 µM
inactive: all other assays above

CCOC(=O)O[C@H](C)OC(=O)c1ccc2c(c1)cc(C(=O)NC1CCN(C(C)C)CC1)n2Cc1cc(-c2ccc(Cl)s2)on1
active: [1] 5.06 µM | [2] 5.44 µM | [3] 11.5 µM | [4] 14.4 µM | [5] 11.8 µM | [6] 12.1 µM | [7] 9.63 µM | [8] 9.89 µM | [9] 9.24 µM | [10] 9.95 µM | [11] 8.81 µM | [12] 5.85 µM | [13] 5.13 µM | [15] 7.49 µM | [16] 2.41 µM | [17] 9.34 µM | [18] 6.05 µM | [19] 6.15 µM
inactive: [14]

CCCCCCCCOC(=O)c1cc(O)c(O)c(O)c1
active: [2] 6.26 µM | [3] 29.8 µM | [4] 34 µM | [5] 27.2 µM | [6] 32.8 µM | [7] 37.7 µM | [8] 36.5 µM | [9] 3.97 µM | [10] 24.9 µM | [11] 31.7 µM | [12] 31.9 µM | [13] 20 µM | [14] 29.2 µM | [15] 27.8 µM | [16] 16.1 µM | [17] 31 µM | [18] 20 µM | [19] 31.3 µM
inactive: [1]

OC12N=C(c3ccccc3)SC1Cc1cc(Cl)ccc12 (stereo not drawn)
active: [2] 20 µM | [16] 30.1 µM
inactive: all other assays above

CCCCOC(=O)CC(CC(=O)OCCCC)(OC(C)=O)C(=O)OCCCC
active: [18] 20 µM
inactive: all other assays above

CC(C)(O)c1ccc(CNC(=O)c2cccnc2Oc2ccc3nonc3c2)cc1
active: [9] 20 µM | [18] 27.5 µM
inactive: all other assays above
